Measurements published in PubChem BioAssay (NCI).
This is part of a sample that, as a whole, favours compounds with a hit. Of some 83,000 tested, about 20% had one in any assay.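 Single-dose data. Exposure time 48 hours. Values below 10 considered active.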 Activity calls are given as the source filed them.

Experiments:
Experiment in all cases: NCI-60 one-dose screen, 48 h (100 = growth as untreated, 0 = no growth, -100 = all killed)
Conditions in all cases: 10 µM unless noted
T-47D breast = test system: T-47D breast
BT-549 breast = test system: BT-549 breast
MDA-MB-435 melanoma = test system: MDA-MB-435 melanoma
SW-620 colon = test system: SW-620 colon
MCF7 breast = test system: MCF7 breast
HCT-116 colon = test system: HCT-116 colon
HCC-2998 colon = test system: HCC-2998 colon
KM12 colon = test system: KM12 colon

Measured: growth

CCSC(SCC)c1ccc(Cl)cc1
inactive: T-47D breast 101% | BT-549 breast 112% | MDA-MB-435 melanoma 97.4% | SW-620 colon 99.3% | MCF7 breast 104% | HCT-116 colon 108% | HCC-2998 colon 92.3% | KM12 colon 114%

COc1ccc(C(=O)c2cc3c(N)c(C(=O)Nc4ccc(C)cc4)sc3nc2C)cc1
active: MDA-MB-435 melanoma -42.9%
inactive: T-47D breast 46.6% | BT-549 breast 46.5% | SW-620 colon 28.3% | MCF7 breast 18.8% | HCT-116 colon 16.2% | HCC-2998 colon 13.9% | KM12 colon 15.5%

O=C(CN1C(=O)S/C(=C\c2ccccc2)C1=O)Nc1ncc(Cc2ccccc2Cl)s1
inactive: T-47D breast 88.1% | BT-549 breast 113% | MDA-MB-435 melanoma 93.6% | SW-620 colon 105% | MCF7 breast 92.7% | HCT-116 colon 94.5% | HCC-2998 colon 105% | KM12 colon 102%

COc1cc2c(cc1OCCCN1CCN(CCCOc3cc4c(cc3OC)C(=O)N3CCC[C@H]3C=N4)CC1)C=CC(C)(C)O2
active: T-47D breast -55.2% | BT-549 breast -100% | MDA-MB-435 melanoma -72.9% | SW-620 colon -100% | MCF7 breast -100% | HCT-116 colon -96% | HCC-2998 colon -82.1% | KM12 colon -82%

COc1ccc(/C=C/C(=O)c2ccc(Nc3ccnc4cc(Cl)ccc34)cc2)cc1
inactive: T-47D breast 83.1% | BT-549 breast 101% | MDA-MB-435 melanoma 85.6% | SW-620 colon 93.7% | MCF7 breast 76.2% | HCT-116 colon 34% | HCC-2998 colon 58.7% | KM12 colon 154%

C#CCOC(=O)/C=C/c1cn(-c2ccccc2)nc1-c1ccc(OC)cc1
inactive: T-47D breast 88.3% | BT-549 breast 108% | MDA-MB-435 melanoma 107% | SW-620 colon 112% | MCF7 breast 79.1% | HCT-116 colon 74.8% | HCC-2998 colon 105% | KM12 colon 96.9%

CC(=O)Oc1ccc(N2C(=O)C(Cl)=C(Nc3cccc(C(F)(F)F)c3)C2=O)cc1
inactive: T-47D breast 86.6% | BT-549 breast 85.8% | MDA-MB-435 melanoma 97.5% | SW-620 colon 99.1% | MCF7 breast 92.8% | HCT-116 colon 91% | HCC-2998 colon 104% | KM12 colon 96.3%

CC1=NC2=Nn3c(c4cnn(-c5ccccc5)c4n/c3=N\N)NN2C(c2ccccc2)=C1
inactive: T-47D breast 94.1% | BT-549 breast 95.4% | MDA-MB-435 melanoma 92.3% | SW-620 colon 86.8% | MCF7 breast 87.8% | HCT-116 colon 99.3% | HCC-2998 colon 99.2% | KM12 colon 92.9%

COc1ccc(/C=N\Nc2nc(SCCC(C)C)nc(-c3ccc(OC)cc3)c2C#N)cc1
inactive: T-47D breast 23.1% | BT-549 breast 93.1% | MDA-MB-435 melanoma 71.2% | SW-620 colon 49.6% | MCF7 breast 63.5% | HCT-116 colon 21.1% | HCC-2998 colon 82.1% | KM12 colon 83%

CCOc1ccccc1Cn1ccnc1CCc1c(Cl)c(O)cc(O)c1C(=O)OC
inactive: T-47D breast 92.4% | BT-549 breast 98.8% | MDA-MB-435 melanoma 110% | SW-620 colon 104% | MCF7 breast 91.7% | HCT-116 colon 89.3% | HCC-2998 colon 97.8% | KM12 colon 98.4%

N=C(N)c1ccc(-c2ccc(-c3ccc(Cl)cc3Cl)s2)cc1
active: MDA-MB-435 melanoma -2.28% | SW-620 colon -52.1% | MCF7 breast -65.4% | HCT-116 colon -60.1% | HCC-2998 colon -65.9% | KM12 colon -87.3%
inactive: T-47D breast 47.2% | BT-549 breast 100%

CC1=C2[C@@H](CC1)[C@]1(C)O[C@@](C(C)C)(C[C@H]1OC(=O)[C@H](C)O)[C@H]2OC(=O)/C=C/c1ccccc1
inactive: T-47D breast 57.6% | BT-549 breast 15.9% | MDA-MB-435 melanoma 94.2% | SW-620 colon 95.1% | MCF7 breast 81.6% | HCT-116 colon 74.2% | HCC-2998 colon 90.7% | KM12 colon 93.9%

COc1ccc(Cc2cnc(NC(=O)c3cc(C)oc3C)s2)cc1
inactive: T-47D breast 31.8% | BT-549 breast 50.7% | SW-620 colon 27.9% | MCF7 breast 21.6% | HCT-116 colon 25.1% | HCC-2998 colon 60.9% | KM12 colon 25.4%
active: MDA-MB-435 melanoma 0.623%

CC1=C([Se]CC(OC(=O)CC[Se]c2ccccc2)C(=O)NC(C)(C)C)C(=O)c2ccccc2C1=O (configuration not stated)
active: T-47D breast -54.5% | BT-549 breast -89% | MDA-MB-435 melanoma -61.7% | SW-620 colon -76.9% | MCF7 breast -54.7% | HCT-116 colon -61.9% | HCC-2998 colon -87.2% | KM12 colon -92.3%

CC(=O)N1N=C(c2ccc(Nc3nc(Nc4ccccc4)nc(Nc4ccccc4)n3)cc2)CC1c1cccc([N+](=O)[O-])c1 (configuration not stated)
inactive: T-47D breast 66.4% | BT-549 breast 111% | MDA-MB-435 melanoma 96.1% | SW-620 colon 94.9% | MCF7 breast 91.4% | HCT-116 colon 95.5% | HCC-2998 colon 103% | KM12 colon 129%

N#CC1=C(N)Oc2c(sc3c(Br)cccc23)C1c1ccc(Cl)cc1 (configuration not stated)
inactive: T-47D breast 26.3% | BT-549 breast 41% | SW-620 colon 27.3% | MCF7 breast 10% | HCT-116 colon 13.7% | HCC-2998 colon 10.9% | KM12 colon 26.4%
active: MDA-MB-435 melanoma -23.2%

CC1CCN(S(=O)(=O)c2ccc(S(=O)(=O)N3CCCC(c4nc5c(nnn5Cc5cccc(Cl)c5)c(=O)[nH]4)C3)cc2)CC1 (configuration not stated)
active: MDA-MB-435 melanoma -30.9%
inactive: T-47D breast 50.3% | BT-549 breast 67.9% | SW-620 colon 33.4% | MCF7 breast 23.3% | HCT-116 colon 15.1% | HCC-2998 colon 70.8% | KM12 colon 39.3%

Cc1[nH]c(C(=O)Nc2ccc(C(=O)N3CCN(c4cc5c(cc4F)c(=O)c(C(=O)O)cn5C4CC4)CC3)cc2OC(C)C)c(Cl)c1Cl
inactive: T-47D breast 84% | BT-549 breast 75.7% | MDA-MB-435 melanoma 88.5% | SW-620 colon 96.3% | MCF7 breast 88.8% | HCT-116 colon 38.1% | HCC-2998 colon 96.4% | KM12 colon 80.4%

CC1(C)COB(OCC(C)(C)COB2OCC(C)(C)CO2)OC1
inactive: T-47D breast 104% | BT-549 breast 105% | MDA-MB-435 melanoma 110% | SW-620 colon 110% | MCF7 breast 107% | HCT-116 colon 101% | HCC-2998 colon 104% | KM12 colon 103%

COc1ccc(NC(=O)c2sc3nc(C)c(C(=O)/C=C/c4ccccc4)cc3c2N)cc1
inactive: T-47D breast 57.7% | BT-549 breast 50% | MDA-MB-435 melanoma 15.7% | MCF7 breast 14.9% | HCT-116 colon 12.3% | HCC-2998 colon 25.2% | KM12 colon 18.7%
active: SW-620 colon 2.56%

COc1cc(C2c3cc(OC(C)=O)c(OC)cc3CC3C(=O)OCC32)ccc1OC(C)=O (configuration not stated)
inactive: T-47D breast 103% | BT-549 breast 99.6% | MDA-MB-435 melanoma 118% | SW-620 colon 101% | MCF7 breast 101% | HCT-116 colon 98.2% | HCC-2998 colon 104% | KM12 colon 117%

CCC1=C[C@@H]2C[C@]3(C(=O)OC)c4[nH]c5ccccc5c4CC[N@+](CC(=O)Nc4cc5c(cc4OC)N(C)[C@H]4[C@@](O)(C(=O)OC)[C@H](OC(C)=O)[C@]6(CC)C=CCN7CC[C@]54[C@@H]76)(C2)[C@H]13
inactive: T-47D breast 105% | BT-549 breast 111% | MDA-MB-435 melanoma 105% | SW-620 colon 100% | MCF7 breast 103% | HCT-116 colon 102% | HCC-2998 colon 110% | KM12 colon 104%

Clc1ccc2c(c1)C(c1c[nH]c3ccccc13)(c1c[nH]c3ccccc13)CCO2
inactive: BT-549 breast 77.2% | MDA-MB-435 melanoma 94.9% | SW-620 colon 87.4% | MCF7 breast 103% | HCT-116 colon 56.5% | HCC-2998 colon 112% | KM12 colon 78.2%
active: T-47D breast -3.57%

O=c1c2cccc3c(N4CCCC4)ccc(c32)c2nc3ccccc3n12
inactive: T-47D breast 72.2% | BT-549 breast 71.2% | MDA-MB-435 melanoma 103% | SW-620 colon 59.5% | MCF7 breast 50.1% | HCT-116 colon 54.7% | HCC-2998 colon 70.3% | KM12 colon 87.9%

O=[N+]([O-])c1cccc(-c2nc3cc4nc5ccccc5[nH]c4cc3n2)c1
inactive: T-47D breast 87.5% | BT-549 breast 102% | MDA-MB-435 melanoma 112% | SW-620 colon 112% | MCF7 breast 77.7% | HCT-116 colon 93.1% | HCC-2998 colon 112% | KM12 colon 100%

CCCCCN1C(=O)/C(=c2\sc3n(c2=O)C2C(NN=3)N(CC)C(=O)N2CC)c2ccccc21 (configuration not stated)
active: MDA-MB-435 melanoma -60.1% | SW-620 colon -42.1% | HCT-116 colon -72.1% | HCC-2998 colon -17.1% | KM12 colon -52.9%
inactive: T-47D breast 23.3% | BT-549 breast 19.5% | MCF7 breast 12%

N#Cc1c(-c2ccccc2)cc(-c2ccc(Nc3nc(Nc4ccc(Cl)cc4)nc(Nc4ccc(Cl)cc4)n3)cc2)nc1N
active: T-47D breast -39.5% | BT-549 breast -68.1% | MDA-MB-435 melanoma -34.4% | SW-620 colon -39.2% | HCT-116 colon 4.99% | HCC-2998 colon -14.3%
inactive: MCF7 breast 22% | KM12 colon 50.1%

C=CCSc1nnc(NC(=O)CCl)s1
inactive: T-47D breast 90.3% | BT-549 breast 79% | MDA-MB-435 melanoma 90.8% | SW-620 colon 105% | MCF7 breast 90.1% | HCT-116 colon 86.3% | HCC-2998 colon 130% | KM12 colon 95.3%

COc1c(B(O)O)cccc1-c1nc2c(F)cc3[nH]ncc3c2c2c1CCCC2
active: T-47D breast 8.61% | BT-549 breast -46.1% | MDA-MB-435 melanoma 8.04% | SW-620 colon 1.12% | MCF7 breast -3.83% | HCT-116 colon 2.84% | HCC-2998 colon 1.17% | KM12 colon -12.1%
